# C diff growth: inhibitors of Clostridium difficile growth; Clostridium difficile clinical isolate growth, OD600, 24 h; stronger effect = lower value; growth activity, negative = inhibition, % at 16 µg/mL (by protocol); 86,000 tested, 0.25% active; AID 1259249;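 active = mean growth activity at or below -80% and every replicate also at or below -80%; inconclusive = mean at or below -80% but some replicate above -80%; inactive = mean growth activity above -80%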;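 note: 0% = DMSO wells and -100% = levofloxacin 16 µg/mL wells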
# Pf Dd2 inh: P. falciparum Dd2 growth inhibition; SYBR Green, 72 h; stronger effect = lower value; activity change, % at 10 µM; 94,000 tested, 2.3% active; AID 1159554; in the data active = activity change below about -80%; inconclusive = no clear call, values can overlap the other calls
# T cruzi growth-1: T. cruzi proliferation inhibition. T. cruzi beta-gal in NIH3T3, GalScreen luminescence, 90 h. inhibition, % at 8.34 µM. 77,000 tested, 5.9% active. AID 624255;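 active = mean inhibition above about 93%, with at least 55% of replicates each passing it, limit read from the data, passing the limit was not always enough; inconclusive = only one of those two conditions holds; inactive = neither condition holds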
# T cruzi growth-2: blocks T. cruzi growth in NIH3T3 host cells; 5,600 tested, 72% active; shares compounds with T cruzi growth-1; T. cruzi beta-gal in NIH3T3, GalScreen luminescence, 90 h; inhibition, % at 8.35 µM;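 active = mean replicate inhibition above about 95% and at least 55% of replicates individually reaching it, limit read from the data; inconclusive = only one of the two criteria is met; inactive = neither criterion is met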
# T cruzi growth-3: Trypanosoma cruzi proliferation inhibition; shares compounds with T cruzi growth-1; T. cruzi beta-gal in NIH3T3, GalScreen luminescence, 90 h; inhibition, % at 2.09 µM; 5,600 tested, 21% active;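 active = mean inhibition above about 95%, with at least 55% of replicates also reaching it, limit read from the data; inconclusive = meets just one of the two conditions; inactive = meets neither condition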;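 note: plate controls were neutral control median for no effect and positive control median for full effect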
# NIH3T3 tox: cytotoxicity in mouse NIH/3T3 fibroblasts; shares compounds with T cruzi growth-1; NIH/3T3 viability, CellTiter-Glo ATP luminescence, 90 h; cytotoxicity (signal decrease), % at 8.35 µM; 5,600 tested, 14% active;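 active = mean signal decrease across replicates above about 35% based on untreated-well scatter, with enough replicates individually passing, limit read from the data; inconclusive = no rule stated though some were filed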;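 note: 0% = median of neutral control wells and 100% = median of positive control wells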
# 3T3 cytotox 2: kills mouse NIH/3T3 fibroblasts; shares compounds with T cruzi growth-1; NIH/3T3 viability, CellTiter-Glo ATP luminescence, 90 h; inhibition, % at 24.9 µM; 5,600 tested, 56% active; AID 651744;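 active = mean loss of cell viability signal at or above a set limit, and enough replicates individually reaching it; inconclusive = meets only the mean limit or only the replicate share; inactive = meets neither condition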;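 note: 0% = median of neutral control wells and 100% = median of positive control wells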
# Numbers without * were called inactive; ? = inconclusive; . = no result shown. Only some compounds are listed: those with a hit (about 6.8% of all), similar ones and a draw of the others.
SMILES,C diff growth,Pf Dd2 inh,T cruzi growth-1,T cruzi growth-2,T cruzi growth-3,NIH3T3 tox,3T3 cytotox 2
C[C@@H]1CN([C@@H](C)CO)C(=O)Cc2cc(NS(=O)(=O)c3ccccc3)ccc2O[C@H]1CN(C)Cc1ccc(C(=O)Nc2ccccc2N)cc1,5.4,-72.4,11.7,.,.,.,.
Cc1noc(C)c1S(=O)(=O)N(C)C[C@@H]1Oc2ccc(NS(=O)(=O)c3ccccc3)cc2C(=O)N([C@H](C)CO)C[C@@H]1C,-1.1,-8.5,0.6,.,.,.,.
COc1ccc(C#Cc2ccc([C@H]3[C@@H](CO)N4CCCCN(C(=O)c5ccncc5)C[C@H]34)cc2)cc1,-13.6,-51.3,101.3*,101.9*,62.6,26.0,106.4*
Cc1ccc(S(=O)(=O)N(C)C[C@@H]2OCCCC[C@H](C)Oc3ccc(NS(=O)(=O)c4ccc(Cl)cc4)cc3C(=O)N([C@@H](C)CO)C[C@@H]2C)cc1,3.1,-41.2,117.6*,103.8*,115.3*,-5.2,-18.1
COc1ccc(NC(=O)Nc2ccc3c(c2)C(=O)N([C@@H](C)CO)C[C@H](C)[C@@H](CN(C)C(=O)Nc2ccc(C(F)(F)F)cc2)OCCCC[C@H](C)O3)cc1,-6.9,-82.1*,?,107.2*,110.4*,16.0,13.4
C[C@@H]1CN([C@H](C)CO)S(=O)(=O)c2ccc(C#Cc3ccccc3)cc2O[C@@H]1CN(C)C(=O)Nc1ccccc1,-5.5,-6.0,44.1,.,.,.,.
COc1ccccc1S(=O)(=O)N(C)C[C@@H]1Oc2cc(C#CCC(C)C)ccc2S(=O)(=O)N([C@@H](C)CO)C[C@@H]1C,18.1,-86.6*,?,103.5*,107.2*,-2.7,56.4*
COc1cccc(C#Cc2ccc3c(c2)O[C@H](CN(C)C(C)=O)[C@@H](C)CN([C@@H](C)CO)S3(=O)=O)c1,-9.0,-59.8,?,102.2*,51.0,12.3,49.4*
O=C(Nc1ccccc1)[C@H]1[C@H](CO)[C@H]2Cn3c(cccc3=O)[C@H]2N1C(=O)C1CCCC1,-4.4,.,19.1,.,.,.,.
C[C@H](CO)N1C[C@H](C)[C@H](CN(C)C(=O)Nc2ccccc2)Oc2ccc(NC(=O)Cn3cnnn3)cc2C1=O,-0.6,30.9,-3.4,.,.,.,.
C[C@H]1CN([C@@H](C)CO)C(=O)c2cc(-c3cccnc3)cnc2O[C@H]1CN(C)C(=O)C1CCOCC1,-0.4,-3.6,-1.6,.,.,.,.
O=C(Nc1ccccc1)N1CCCCN2[C@H](CO)[C@H](c3ccc(-c4ccncc4)cc3)[C@H]2C1,-4.2,-13.4,96.0*,93.7,64.7,-27.4,-4.0
CC(C)CC#Cc1ccc([C@@H]2[C@H]3CN(C(=O)NC4CCCC4)CC(=O)N3[C@H]2CO)cc1,56.0,-69.0,.,.,.,.,.
[N-]=[N+]=Nc1ccccc1C[C@@]1(C(=O)NCc2ccccc2)N=C(c2ccc(OCCCO)cc2)O[C@@H]1c1ccccc1N=[N+]=[N-],-0.7,.,.,.,.,.,.
O=C(C[C@@H]1CC[C@@H]2[C@H](COC[C@@H](O)CN2CCC(F)(F)F)O1)N1CCC(Cc2ccccc2)CC1,6.0,-1.6,?,?,51.1,4.4,-1.6
CO[C@H]1CN(C)C(=O)c2cc(NS(=O)(=O)c3cn(C)cn3)ccc2OC[C@@H](C)N(CCC(F)(F)F)C[C@H]1C,4.6,13.0,25.3,.,.,.,.
CC=Cc1ccc2n(c1=O)C[C@H]1[C@H](CO)[C@@H](C(=O)NCCC)N(Cc3ccccn3)[C@@H]21 (mixture of isomers),-1.1,9.8,3.2,.,.,.,.
CC(=O)Nc1ccc2c(c1)C(=O)N(C)[C@H]1CC[C@H](CC(=O)NCC3CCCCC3)O[C@@H]1CO2,2.3,4.5,76.7,.,.,.,.
C[C@H]1CN([C@@H](C)CO)C(=O)Cc2cc(NC(=O)Cc3ccccc3)ccc2O[C@@H]1CN(C)Cc1ccc(C(=O)O)cc1,3.0,2.7,17.8,.,.,.,.
C[C@@H]1CCCCO[C@@H](CN(C)C(=O)Nc2ccc(C(F)(F)F)cc2)[C@H](C)CN([C@H](C)CO)C(=O)c2cc(NS(=O)(=O)c3ccc(Cl)cc3)ccc2O1,2.0,-38.4,?,77.4,118.5*,-5.3,3.2
C[C@H](CO)N1C[C@H](C)[C@H](CN(C)Cc2ccc(Cl)c(Cl)c2)Oc2ccc(NS(=O)(=O)c3ccc(F)cc3)cc2C1=O,8.7,17.4,26.9,.,.,.,.
Cn1cnc(CCNC(=O)C[C@@H]2CC[C@@H]3[C@H](COC[C@H](O)CN3C(=O)Nc3ccc(C(F)(F)F)cc3)O2)c1,25.3,-16.0,107.2*,45.5,-41.9,18.8,23.9
Cc1ccc(-c2ccc3c(c2)O[C@H](CN(C)C(=O)Nc2ccc(F)cc2)[C@@H](C)CN([C@@H](C)CO)S3(=O)=O)cc1,6.4,-13.3,114.2*,103.2*,92.3,40.4*,96.1*
C[C@H](NC(=O)C[C@@H]1CC[C@H]2[C@@H](COC[C@@H](O)CN2C(=O)Nc2cccc(Cl)c2)O1)c1ccccc1,42.9,-5.2,28.2,.,.,.,.
O=C(Nc1ccc(F)cc1)N1CCCCN2[C@@H](CO)[C@@H](c3ccc(C#CC4CC4)cc3)[C@@H]2C1,51.6,-52.9,97.3*,97.9*,106.6*,118.7*,106.1*
SMILES,C diff growth,Pf Dd2 inh,T cruzi growth-1,T cruzi growth-2,T cruzi growth-3,NIH3T3 tox,3T3 cytotox 2
C[C@@H]1CCCCO[C@H](CN(C)C(=O)Nc2ccc3c(c2)OCO3)[C@@H](C)CN([C@H](C)CO)C(=O)c2cc(NC(=O)Nc3ccc4c(c3)OCO4)ccc2O1,.,-31.6,46.8,.,.,.,.
COc1cccc(-c2ccc([C@H]3[C@@H](CO)N4CCCCN(C(=O)NC(C)C)C[C@@H]34)cc2)c1,-21.7,24.7,104.8*,101.0*,41.1,11.1,3.4
CC(C)CC#Cc1ccc2c(c1)O[C@H](CN(C)Cc1cccc(F)c1)[C@H](C)CN([C@H](C)CO)S2(=O)=O,26.5,-53.8,60.4,.,.,.,.
C[C@@H]1CCCCO[C@@H](CN(C)Cc2ccccc2)[C@@H](C)CN([C@H](C)CO)C(=O)c2cc(NC(=O)Nc3ccccc3)ccc2O1,.,7.4,.,.,.,.,.
C[C@H]1CN([C@@H](C)CO)C(=O)Cc2cc(NC(=O)C3CCCCC3)ccc2O[C@@H]1CN(C)Cc1ccc(Oc2ccccc2)cc1,21.5,-39.9,94.8,.,.,.,.
Cc1cc(C(=O)Nc2cccc3c2O[C@@H](CN(C)S(C)(=O)=O)[C@@H](C)CN([C@@H](C)CO)C3=O)n(C)n1,8.3,-8.8,61.4,.,.,.,.
CCCN(C)C[C@H]1OCCCC[C@@H](C)Oc2ccc(NS(=O)(=O)c3cn(C)cn3)cc2C(=O)N([C@H](C)CO)C[C@H]1C,1.2,-59.2,39.3,.,.,.,.

# Screening data: PubChem, Broad Institute
